Test [1] can be described thus: qHTS RealTime-Glo MT Cell Viability Assay in HEK293 cells - 0 hour (AID 1224880). Also: top concentration of the series differs between compounds; nearly all actives have a fitted effect of over 45% in size. The method in brief:
(§1)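 600 cells/well were plated with the nonlytic NanoLuc/prosubstrate reagent, pre-incubated 5 h, then given 23 nL of compound in DMSO. Incubation at 37 C for 40 h, with luminescence from viable-cell-reduced substrate read repeatedly from 0 h.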
For orientation: qHTS replaces the single test concentration by a dilution series.

A short description of test [2]: A CellTox Green Cytotoxicity Assay to monitor cytotoxicity in HEK293 cells - 32 hour (AID 1224881). Also: nearly all actives have a fitted effect of over 40% in size. Also: potency is read from the fitted curve at half-maximal effect. The method in brief: (§2)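 HEK293 cells, 600/well, were preincubated 5 hours and then exposed to compounds at 37 C for up to 40 hours. A cell-impermeant cyanine dye staining dead-cell DNA was read by fluorescence at 0, 8, 16, 24, 32 and 40 h time points.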
Test [3] in a line: A CellTox Green Cytotoxicity Assay to monitor cytotoxicity in HepG2 cells - 0 hour (AID 1224882). Also: nearly all actives have a fitted effect of over 35% in size. Also: potency is read from the fitted curve at half-maximal effect. The procedure, abridged:
(§3)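 HepG2 cells, 600/well, preincubated 5 h with CellTox Green dye, then exposed to Tox21 compounds in DMSO at 37 C for up to 40 h. Dead-cell DNA fluorescence read at the indicated time point.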

Test [4] can be described thus: A CellTox Green Cytotoxicity Assay to monitor cytotoxicity in HepG2 cells - 32 hour (AID 1224883). Also: nearly all actives have a fitted effect of over 50% in size. Also: potency is read from the fitted curve at half-maximal effect. The procedure, abridged: as §3
A short description of test [5]: A CellTox Green Cytotoxicity Assay to monitor cytotoxicity in HEK293 cells - 8 hour (AID 1224884). Also: nearly all actives have a fitted effect of over 35% in size. Also: potency is read from the fitted curve at half-maximal effect. The method in brief:
as §2

A short description of test [6]: qHTS RealTime-Glo MT Cell Viability Assay in HepG2 cells - 16 hour (AID 1224885). Also: nearly all actives have a fitted effect of over 50% in size. The procedure, abridged: (§4)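 HepG2 cells were seeded at 600 cells/well together with NanoLuc luciferase and a cell-permeant prosubstrate, preincubated 5 h at 37 C/5% CO2, then pin-dosed with compounds in DMSO. Nonlytic luminescence from viable cells was read at each time point.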
Test [7] is described as follows: qHTS RealTime-Glo MT Cell Viability Assay in HEK293 cells - 24 hour (AID 1224886). Also: top concentration of the series differs between compounds; nearly all actives have a fitted effect of over 50% in size. The method in brief: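 HEK293 cells were seeded at 600 cells/well together with NanoLuc luciferase and cell-permeant prosubstrate, preincubated 5 h at 37 C/5% CO2, then given compound in DMSO by pintool. Luminescence from viable-cell prosubstrate reduction was read repeatedly over 40 h.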

A short description of test [8]: A CellTox Green Cytotoxicity Assay to monitor cytotoxicity in HEK293 cells - 16 hour (AID 1224888). Also: nearly all actives have a fitted effect of over 35% in size. The method in brief: as §2
Test [9] is described as follows: qHTS RealTime-Glo MT Cell Viability Assay in HepG2 cells - 0 hour (AID 1224889). Also: nearly all actives have a fitted effect of over 50% in size. Also: potency is read from the fitted curve at half-maximal effect. The procedure, abridged:
as §4

Test [10] is described as follows: qHTS RealTime-Glo MT Cell Viability Assay in HEK293 cells - 8 hour (AID 1224887). The method in brief:
as §1

Values joined by “and” are separate entries in the source; they are usually repeats but may differ in a detail not shown here. Equal values may be shown once. Results filed as inconclusive are left out. The source holds several records for some structures; these can differ, active in one and inactive in another. Active and inactive are the calls of the source. Calls follow the shape of the dose curve; as a rule, active = well fitted curve in the direction sought with a large enough effect in the repeat runs; inconclusive = weak or mixed curves; inactive = no such curve, though single readings can be large; an effect the other way counts as inactive or inconclusive.

18 compounds from PubChem BioAssay (Tox21) can be followed below.

Regarding `NC(=O)c1ccccc1O`, the Potency result in test [1], in test [2], in [3], in [4], in test [5] and in [6] was “inactive” throughout. For the same compound, the Potency result in test [7], in test [8] and in test [9] was “inactive” throughout.
Regarding `CCCCOC(=O)CC(CC(=O)OCCCC)(OC(C)=O)C(=O)OCCCC`, the Potency result in test [1], in test [2], in test [3], in [4], in test [5] and in test [6] was “inactive” throughout. Further, the Potency result in test [7], in test [8] and in test [9] was “inactive” throughout.
Regarding `Cc1cc(=O)n(-c2ccccc2)n1C`, the Potency entry in test [1], in test [3], in [4], in test [5], in test [6] and in test [7] was “inactive” throughout. In addition, the Potency entry in test [10] and in test [9] was “inactive” throughout. Besides, in test [2], the Potency was 44.8 µM (active) and inactive.
Turning to `CC(=O)NS(=O)(=O)c1ccc(N)cc1`, the Potency result in test [1], in [2], in [3], in test [4], in test [5] and in [6] was “inactive” in each case. For the same compound, the Potency entry in test [7], in test [10], in test [8] and in test [9] was “inactive” in each case.
For the compound `CC(O)CN(CCN(CC(C)O)CC(C)O)CC(C)O` (stereo not drawn), the Potency entry in test [1], in test [2], in [3], in test [4], in test [5] and in test [6] was “inactive” throughout. The Potency result in test [7] and in [9] was “inactive” each time.
On to `O=C(O)CCCCCCCC(=O)O`, for which the Potency result in test [1], in test [2], in test [3], in test [4], in [5] and in test [6] was “inactive” in each case. Further, the Potency result in test [7], in test [8] and in test [9] was “inactive” each time.
On to `CC(O)CO` (stereo not drawn), for which the Potency entry in [1], in test [2], in test [3], in test [4], in test [5] and in test [6] was “inactive” in each case. Moreover, the Potency result in test [7], in [8] and in [9] was “inactive” in each case.
Consider `Cn1c(=O)c2[nH]cnc2n(C)c1=O`, for which the Potency entry in [1], in test [2], in test [3], in test [4], in test [5] and in test [6] was “inactive” throughout. The Potency result in [7], in test [8] and in test [9] was “inactive” throughout.
For `NS(=O)(=O)c1cc(C(=O)O)c(NCc2ccco2)cc1Cl`, the Potency result in test [1], in [2], in [3], in [5], in test [6] and in test [7] was “inactive” in each case. Moreover, the Potency result in test [8] and in test [9] was “inactive” each time. Besides, the Potency in [4] is 19.6 µM (active) and inactive.
In the case of `O=C(O)CCCCC(=O)O`, the Potency result in test [1], in [2], in test [3], in test [4], in [5] and in test [6] was “inactive” throughout. Also, the Potency result in test [7], in test [8] and in test [9] was “inactive” each time.
With `C[C@]12C=CC(=O)C=C1CC[C@@H]1[C@@H]2[C@@H](O)C[C@@]2(C)[C@H]1CC[C@]2(O)C(=O)CO`, the Potency entry in [2], in [3], in test [4], in test [5], in test [6] and in [7] was “inactive” throughout. Moreover, the Potency entry in [10] and in test [8] was “inactive” each time. Also, in test [9], the Potency is 21.6 µM (active) and 19.5 µM (active).
For the compound `O=C(O)/C=C\C(=O)O`, the Potency entry in [2], in test [3], in [4], in [5], in test [6] and in [7] was “inactive” in each case. Further, the Potency entry in test [10], in [8] and in [9] was “inactive” in each case.
With `O=S(=O)(O)c1ccc2cc(O)ccc2c1`, the Potency result in test [1], in test [2], in [3], in [4], in test [5] and in test [6] was “inactive” each time. Moreover, the Potency entry in test [7], in test [10], in [8] and in test [9] was “inactive” throughout.
For `Cc1cn([C@H]2C[C@H](N=[N+]=[N-])[C@@H](CO)O2)c(=O)[nH]c1=O`, the Potency result in test [1], in test [2], in test [3], in [4], in test [5] and in [6] was “inactive” in each case. The Potency entry in test [7], in [10], in test [8] and in test [9] was “inactive” throughout.
Regarding `O=C1CN(/N=C/c2ccc([N+](=O)[O-])o2)C(=O)N1`, the Potency entry in [1], in test [2], in test [3], in test [4], in test [5] and in test [6] was “inactive” throughout. The Potency entry in test [7], in test [8] and in test [9] was “inactive” throughout.
`Nc1ccc(S(=O)(=O)Nc2nccs2)cc1`: the Potency result in [1], in test [6], in test [7] and in test [9] was “inactive” throughout. Besides, the Potency result in test [2] is “inactive and 43.6 µM (active)”; in test [3] it was “inactive and 43.6 µM (active)”; in test [4] it was “inactive and 43.6 µM (active)”; in test [5], “inactive and 49 µM (active)”.
For the compound `O=C(c1ccccc1)c1ccccc1`, the Potency entry in test [1], in [2], in test [3], in test [4], in test [5] and in test [6] was “inactive” each time. The Potency result in test [7], in [8] and in [9] was “inactive” throughout.
Regarding `CC(O)C(=O)O` (stereo not drawn), the Potency result in test [1], in test [2], in test [3], in [4], in [5] and in [6] was “inactive” throughout. Also, the Potency entry in test [7], in test [8] and in [9] was “inactive” throughout.
